Test results taken from PubChem BioAssay (NCATS).
Records with an inconclusive call do not appear. The source made the active and inactive calls. Unless noted, calls come from the whole dose curve; as a rule, active = well fitted cell-killing curve with a large enough effect; inconclusive = small, poorly fitted or top-dose-only effect; inactive = flat fitted curve, though single readings scatter.

Legend:
[1] = Cell Viability - LYMP2-025 (AID 976); conditions: LYMP2-025 lymphoblastoid cell viability; series mostly up to 92.2 µM;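 note: plate controls were DMSO only for no effect and tetraoctylammonium bromide control for full effect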
Procedure, shortened: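 Luminescent ATP readout after 24 hr treatment of a human lymphoblastoid line (LYMP2-025, 2500 cells/well, 37 C). Reagent developed 30 min at room temperature; AC50 fitted with the Hill equation.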

[2] = Cell Viability - LYMP2-002 (AID 977); conditions: LYMP2-002 lymphoblastoid cell viability, qHTS; series mostly up to 92.2 µM;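 note: compound exposure lasted 24 h at 37 °C; plate controls were DMSO only for no effect and 92 µM tetraoctylammonium bromide for full effect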
Procedure, shortened: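 Human lymphoblastoid cells, 2500/well, complete medium; 5 h 37 C settle; compound 24 h 37 C; CellTiter-Glo, 30 min RT; luminescence. Decrease in ATP = cytotoxicity; AC50 via Hill equation.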

[3] = Cell Viability - LYMP2-006 (AID 978); conditions: LYMP2-006 lymphoblastoid cell viability, qHTS; series mostly up to 92.2 µM; note: % is set by controls: 0 for no effect and ±100 for the full control effect; nearly all actives have a fitted effect of over 60% in size
Procedure, shortened: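 Human lymphoblastoid cells (LYMP2-006), 2500/well in complete medium, were treated with compound for 24 hr at 37 C. Cellular ATP was read by CellTiter-Glo luminescence after 30 min, and AC50 values came from Hill-equation fits of concentration-response data.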

[4] = Cell Viability - LYMP2-008 (AID 980); conditions: LYMP2-008 lymphoblastoid cell viability, qHTS; series mostly up to 92.2 µM; note: % is set by controls: 0 for no effect and ±100 for the full control effect; nearly all actives have a fitted effect of over 60% in size
Procedure, shortened: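 Measured: ATP-dependent luminescence, proportional to viable cell number, in human lymphoblastoid cells treated 24 hr with compound in complete culture medium. Values are AC50s from Hill-equation modelling of qHTS titrations.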

[5] = Cell Viability - LYMP2-010 (AID 981); conditions: LYMP2-010 lymphoblastoid cell viability, qHTS; series mostly up to 92.2 µM; note: % is set by controls: 0 for no effect and ±100 for the full control effect; nearly all actives have a fitted effect of over 55% in size
Procedure, shortened: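 This 24 hr viability screen uses LYMP2-010 lymphoblastoid cells, quantifies ATP via luciferase luminescence, and derives AC50 from Hill fits of qHTS concentration-response data.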

[6] = Cell Viability - LYMP2-012 (AID 982); conditions: LYMP2-012 lymphoblastoid cell viability qHTS; series mostly up to 92.2 µM;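 note: cellular ATP by luciferase luminescence where a drop means cytotoxicity; cells exposed to compound for one day before reading; 0% = DMSO only and full loss = 92 µM tetraoctylammonium bromide; nearly all actives have a fitted effect of over 55% in size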
[7] = Cell Viability - LYMP2-014 (AID 983); conditions: LYMP2-014 lymphoblastoid cells, viability qHTS; series mostly up to 92.2 µM;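 note: plate controls were DMSO only for no effect and 92 µM tetraoctylammonium bromide for full effect; nearly all actives have a fitted effect of over 50% in size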
Procedure, shortened: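 Quantitative HTS in lymphoblastoid cells: 24 hr compound exposure, then CellTiter-Glo ATP luminescence. Positive control was tetraoctylammonium bromide, 6.4pM to 92 uM.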

[8] = Cell Viability - LYMP2-016 (AID 984); conditions: LYMP2-016 lymphoblastoid cell viability, qHTS; series mostly up to 92.2 µM; note: % is set by controls: 0 for no effect and ±100 for the full control effect; nearly all actives have a fitted effect of over 55% in size
Procedure, shortened: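 Human lymphoblastoid LYMP2-016 cells, 2500 per well, treated with compounds for 24 h at 37 C. Viability read as intracellular ATP by CellTiter-Glo luminescence after 30 min at room temperature; AC50 from Hill fits of concentration-response.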

[9] = Cell Viability - LYMP2-018 (AID 985); conditions: LYMP2-018 lymphoblastoid cells, viability (qHTS); series mostly up to 92.2 µM;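 note: plate controls were DMSO only for no effect and tetraoctylammonium bromide at 92 µM for full effect; nearly all actives have a fitted effect of over 50% in size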
Procedure, shortened: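 In this qHTS viability assay, cells are treated for 24 hr and cellular ATP is quantified by luciferase-based luminescence, with tetraoctylammonium bromide as positive control.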

[10] = Cell Viability - LYMP2-020 (AID 986); conditions: series mostly up to 92.2 µM;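 note: plate controls were DMSO only for no effect and tetraoctylammonium bromide at 92 µM for full effect; nearly all actives have a fitted effect of over 55% in size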
Procedure, shortened: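 Cells at 2500 per well receive a 24 hr compound exposure at 37 C. Viability is measured as ATP-dependent luciferase luminescence, with AC50 modeled from qHTS concentration-response curves.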

[11] = Cell Viability - LYMP2-022 (AID 987); conditions: LYMP2-022 lymphoblastoid cell viability; series mostly up to 92.2 µM
Procedure, shortened: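 In this qHTS cytotoxicity screen, compound titrations were incubated 24 hr at 37 C with human lymphoblastoid cells in complete medium. Luciferase-based ATP luminescence provided the viability signal.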

[12] = Cell Viability - LYMP2-024 (AID 988); conditions: LYMP2-024 lymphoblastoid cell viability; series mostly up to 92.2 µM;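 note: plate controls were DMSO only for no effect and 92 µM tetraoctylammonium bromide for full effect; nearly all actives have a fitted effect of over 60% in size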
Procedure, shortened: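 Cells at 2500 per well received compound for 24 hr after a 5 hr settling period. Viability was scored by CellTiter-Glo luminescence, with AC50 from Hill fits.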

[13] = Cell Viability - LYMP2-026 (AID 989); conditions: LYMP2-026 lymphoblastoid cell viability, qHTS; series mostly up to 92.2 µM; note: % is set by controls: 0 for no effect and ±100 for the full control effect; nearly all actives have a fitted effect of over 50% in size
Procedure, shortened: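 Acute toxicity screen in complete culture medium, with 24 hr compound exposure at 37 C. Viability read as cellular ATP via luciferase reaction, with tetraoctylammonium bromide (6.4pM to 92 uM) as positive control.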

[14] = Cell Viability - LYMP1-002 - Assay at 24 hr (AID 993); conditions: LYMP1-002 lymphoblastoid cells viability; series mostly up to 92.2 µM; note: % is set by controls: 0 for no effect and ±100 for the full control effect
Procedure, shortened: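 Viability was judged from intracellular ATP using a luciferase read-out, following a 24-hour compound incubation at 37 C of lymphoblastoid cells seeded at 2500 per well. Concentration-response data were fitted to the Hill equation for AC50.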

[15] = Cell Viability - LYMP1-002 - Assay at 40 hr (AID 994); conditions: LYMP1-002 lymphoblastoid cell viability; series mostly up to 92.2 µM;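 note: 0% = DMSO only and full inhibition = 92 µM tetraoctylammonium bromide; nearly all actives have a fitted effect of over 60% in size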
Procedure, shortened: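 Concentration-dependent ATP loss after 40 hr treatment at 37 C defined toxicity; AC50 values were obtained by fitting the standard Hill equation.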

[16] = target: Estrogen receptor (Homo sapiens) (UniProt P03372); assay: qHTS assay for small molecule antagonists of estrogen receptor alpha signaling (AID 588513; active = well fitted curve in the direction sought with a large enough effect in the signal ratio, with a control signal flat, not every such curve was filed as active; the % refers to the signal ratio; note: % is set by controls: 0 for no effect and ±100 for the full control effect); conditions: ER-alpha-UAS-bla HEK293, beta-lactamase ratio, antagonist mode; series mostly up to 76.9 µM
Procedure, shortened: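 ER-alpha-UAS-bla GripTite HEK 293 cells in 2% charcoal/dextran-treated FBS medium; compounds titrated (1:2, duplicate), then stimulated with 0.5 nM 17-beta-estradiol for 18 h at 37C. CCF4 beta-lactamase fluorescence; Hill-fit IC50 and efficacy.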

[17] = target: Estrogen receptor (Homo sapiens) (UniProt P03372); assay: qHTS assay for small molecule agonists of estrogen receptor alpha signaling (AID 588514; calls by dose curve;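 note: 0% = vehicle only and 100% = reference agonist; nearly all actives have a fitted effect of over 70% in size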); conditions: ER-alpha-UAS-bla HEK293, beta-lactamase ratio, 18 h; series mostly up to 76.8 µM
Procedure, shortened: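 Fluorescence from CCF4 cleavage reports ER-alpha-driven beta-lactamase expression in HEK 293 cells treated 18 hrs at 37 C. Data normalized to 17-beta-estradiol (20 nM) and DMSO, fitted to Hill equation.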

[18] = Cell Viability - LYMP2-007 (AID 979); conditions: LYMP2-007 lymphoblastoid cell viability; series mostly up to 92.2 µM
Procedure, shortened: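 Measured via luciferase-based ATP quantitation: lymphoblastoid cells, 24 hr compound exposure at 37 C, AC50 from Hill fits.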

[19] = target: Androgen receptor (Homo sapiens) (UniProt P10275); assay: qHTS assay for small molecule agonists of androgen receptor signaling (AID 588515; active = well fitted curve in the direction sought with a large enough effect in the signal ratio, with a control signal flat; the % refers to the signal ratio; note: % is set by controls: 0 for no effect and ±100 for the full control effect); conditions: AR-UAS-bla HEK293, beta-lactamase ratio, agonist 16 h; stronger effect = higher value
Procedure, shortened: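 Stimulation of an AR-responsive β-lactamase reporter in GripTite HEK293 cells was measured after 16 h compound exposure at 37 °C, via CCF4 fluorescence after 2 h RT. EC50 from Hill fits, normalized to R1881 at 30 nM.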

Sequence of Estrogen receptor (Homo sapiens) (P03372 whole entry, looked up): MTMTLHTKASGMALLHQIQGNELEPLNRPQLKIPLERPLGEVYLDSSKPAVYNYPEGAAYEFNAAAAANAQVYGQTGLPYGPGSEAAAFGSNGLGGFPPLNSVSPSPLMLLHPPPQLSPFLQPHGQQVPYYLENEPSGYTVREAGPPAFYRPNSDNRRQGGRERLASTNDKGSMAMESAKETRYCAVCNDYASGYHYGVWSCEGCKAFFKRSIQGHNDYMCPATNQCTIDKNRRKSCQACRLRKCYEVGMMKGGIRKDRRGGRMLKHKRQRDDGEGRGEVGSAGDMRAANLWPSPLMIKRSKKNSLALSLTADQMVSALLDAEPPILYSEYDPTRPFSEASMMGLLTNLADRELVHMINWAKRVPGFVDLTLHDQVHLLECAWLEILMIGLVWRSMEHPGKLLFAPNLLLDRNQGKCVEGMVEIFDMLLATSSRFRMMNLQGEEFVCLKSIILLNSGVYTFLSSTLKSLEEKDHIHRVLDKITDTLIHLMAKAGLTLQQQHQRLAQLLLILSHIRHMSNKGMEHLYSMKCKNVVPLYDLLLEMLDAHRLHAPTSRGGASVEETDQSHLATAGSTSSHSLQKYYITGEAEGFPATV
Sequence of Androgen receptor (Homo sapiens) (P10275 whole entry, looked up): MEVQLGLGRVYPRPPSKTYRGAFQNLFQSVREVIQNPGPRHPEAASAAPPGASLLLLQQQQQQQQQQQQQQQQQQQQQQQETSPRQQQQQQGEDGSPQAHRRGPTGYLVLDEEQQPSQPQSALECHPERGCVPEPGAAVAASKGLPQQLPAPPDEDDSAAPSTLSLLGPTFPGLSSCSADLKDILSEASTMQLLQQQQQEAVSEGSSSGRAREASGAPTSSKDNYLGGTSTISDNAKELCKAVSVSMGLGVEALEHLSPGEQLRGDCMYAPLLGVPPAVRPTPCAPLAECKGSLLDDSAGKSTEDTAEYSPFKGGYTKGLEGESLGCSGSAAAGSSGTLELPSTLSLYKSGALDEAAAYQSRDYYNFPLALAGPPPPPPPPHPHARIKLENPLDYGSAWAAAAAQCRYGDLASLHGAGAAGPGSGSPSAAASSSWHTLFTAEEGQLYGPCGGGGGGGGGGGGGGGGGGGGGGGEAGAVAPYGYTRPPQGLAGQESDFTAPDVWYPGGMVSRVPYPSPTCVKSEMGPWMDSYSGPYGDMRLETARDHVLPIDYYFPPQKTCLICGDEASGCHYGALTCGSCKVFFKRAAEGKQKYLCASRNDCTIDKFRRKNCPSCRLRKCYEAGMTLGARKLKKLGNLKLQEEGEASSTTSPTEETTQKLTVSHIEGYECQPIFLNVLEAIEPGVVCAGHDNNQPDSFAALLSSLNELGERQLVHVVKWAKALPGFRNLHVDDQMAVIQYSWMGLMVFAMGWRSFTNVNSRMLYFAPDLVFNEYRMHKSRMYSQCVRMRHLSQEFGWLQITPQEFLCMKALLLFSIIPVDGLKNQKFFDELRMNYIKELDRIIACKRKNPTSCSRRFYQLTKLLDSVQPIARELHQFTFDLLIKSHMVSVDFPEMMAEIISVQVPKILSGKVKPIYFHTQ

Cc1cccc([N+](=O)[O-])c1C(=O)O
inactive: Potency [1] | Potency [2] | Potency [3] | Potency [4] | Potency [5] | Potency [6] | Potency [7] | Potency [8] | Potency [9] | Potency [10] | Potency [11] | Potency [12] | outcome [13] | Potency [14] | Potency [15] | outcome [16] | Potency [17]

CC(=O)OC(C)C
inactive: Potency [1] | Potency [2] | Potency [3] | Potency [18] | Potency [4] | Potency [5] | Potency [6] | Potency [7] | Potency [8] | Potency [9] | Potency [10] | Potency [11] | Potency [12] | outcome [13] | Potency [14] | Potency [15] | outcome [16] | Potency [17]

CSc1ccc(C=O)cc1
inactive: Potency [1] | Potency [2] | Potency [3] | Potency [18] | Potency [4] | Potency [5] | Potency [6] | Potency [7] | Potency [8] | Potency [9] | Potency [10] | Potency [11] | Potency [12] | outcome [13] | Potency [14] | Potency [15]

O=[N+]([O-])c1c(Cl)cc(Cl)cc1Cl
inactive: Potency [1] | Potency [2] | Potency [3] | Potency [18] | Potency [4] | Potency [5] | Potency [6] | Potency [7] | Potency [8] | Potency [9] | Potency [10] | Potency [11] | Potency [12] | outcome [13] | Potency [14] | Potency [15]

Nc1ccc(F)cc1F
inactive: Potency [1] | Potency [2] | Potency [3] | Potency [18] | Potency [4] | Potency [5] | Potency [6] | Potency [7] | Potency [8] | Potency [9] | Potency [10] | Potency [11] | Potency [12] | outcome [13] | Potency [14] | Potency [15] | outcome [16] | Potency [17] | activation [19] 18.9%

O=Cc1c(Cl)cccc1Cl
inactive: Potency [1] | Potency [2] | Potency [3] | Potency [18] | Potency [4] | Potency [5] | Potency [6] | Potency [7] | Potency [8] | Potency [9] | Potency [10] | Potency [11] | Potency [12] | outcome [13] | Potency [14] | Potency [15] | outcome [16] | Potency [17]

Cc1ccc2nc(-c3ccc(N)cc3)sc2c1S(=O)(=O)O
inactive: Potency [1] | Potency [2] | Potency [3] | Potency [18] | Potency [4] | Potency [5] | Potency [6] | Potency [7] | Potency [8] | Potency [9] | Potency [10] | Potency [11] | outcome [13] | Potency [14] | Potency [15] | outcome [16]

Nc1cc(Cl)c(N)c(Cl)c1
inactive: Potency [1] | Potency [2] | Potency [3] | Potency [18] | Potency [4] | Potency [5] | Potency [6] | Potency [7] | Potency [8] | Potency [9] | Potency [10] | Potency [11] | Potency [12] | outcome [13] | Potency [14] | Potency [15] | outcome [16] | Potency [17]

CCCCC(CC)C(=O)O (stereo not drawn)
inactive: Potency [1] | Potency [2] | Potency [3] | Potency [18] | Potency [4] | Potency [5] | Potency [6] | Potency [7] | Potency [9] | Potency [10] | Potency [11] | Potency [12] | outcome [13] | Potency [14] | Potency [15]

C=CCCC
inactive: Potency [1] | Potency [2] | Potency [3] | Potency [18] | Potency [4] | Potency [5] | Potency [6] | Potency [7] | Potency [8] | Potency [9] | Potency [10] | Potency [11] | outcome [13] | outcome [16] | Potency [17]
